Measurements reported in PubChem BioAssay AID588855 (National Center for Advancing Translational Sciences (NCATS), 2011).
Among all 410,000 compounds or so, about 5,000 (1.2%) were called active. Where a call stands in place of a potency, no number is given. Roughly 13% stayed inconclusive and do not appear here. The sample holds actives, similar compounds and a random draw of the others, so the mix is not that of the screen. The call rests on the fitted dose curve; in most records, active means well fitted inhibition curve with a large enough effect; inconclusive means small, poorly fitted or top-dose-only effect; inactive means no such curve, though single readings can be large or run the other way.

assay: qHTS for Inhibitors of TGF-b; settings: HepG2 CAGA-GFP TGF-b/SMAD3 reporter, GFP fluorescence, 18 h, TGF-beta stimulated, 500 pg/mL final; series mostly up to 46.1 µM; further: nearly all actives have a fitted effect of over 65% in size
Procedure, shortened: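 TGF-beta reporter screen: HEPG2 CAGA-GFP, 1% FBS, 500 pg/mL TGF-beta final, 18 h; per-cell GFP summed per well; curves fitted and categorized by class.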
Potency means the concentration at half of the fitted maximal effect.

| Structure (SMILES) | Potency |
| --- | --- |
| CC(=O)c1ccc2c(c1)c1ccccc1n2CC(C)C | 7.08 µM (active) |
| OCC1OC(n2cnc3c(N4CCCC4)ncnc32)C(O)C1O (configuration not stated) | 2.82 µM (active) |
| COc1ccc(CS(=O)/C(Cl)=C(/Cl)C(=O)Nc2ccc(OC)nc2)cc1 (configuration not stated) | 3.16 µM (active) |
| O=C(O)c1ccc(Nc2nc(-c3ccccc3)c3cc(Br)ccc3n2)cc1 | inactive |
| N#Cc1ccc[n+](CC(=O)c2ccc(F)cc2)c1 | inactive |
| CCN(c1ccc(Cl)cc1)S(=O)(=O)c1nnc(NC(=O)c2ccco2)s1 | inactive |
| COc1ccc(-c2nc(CN3CCC(C(=O)NCCN(CC(C)C)CC(C)C)CC3)c(C)o2)cc1OC | inactive |
| CC1=C(C(=O)N2CCOCC2)CC(CC(=O)NCCN2CCOCC2)C(=O)N1CCC1=CCCCC1 (configuration not stated) | inactive |
| Cc1cccc(C)c1NC(=O)C(Cl)C(=O)c1ccccc1 (configuration not stated) | 11.2 µM (active) |
| CCC(=O)N1N=C(c2ccc(OC)cc2)CC1c1cn(-c2ccccc2)nc1-c1cccs1 (configuration not stated) | inactive |
| CCOc1cc(C2C(C(=O)Nc3ccc(OC)cc3)=C(C)Nc3nc(SC)nn32)ccc1O (configuration not stated) | inactive |
| CN(C)c1ccc(/C=N\Nc2ccc([N+](=O)[O-])cc2[N+](=O)[O-])cc1Cl | inactive |
| CCC(=O)Nc1ccc(C)cc1-c1nc2ccccc2n(Cc2ccccc2)c1=O | inactive |
| COc1ccccc1Oc1ccc(S(=O)(=O)Nc2cccnc2)cc1 | inactive |
| COC(=O)CCc1ccccc1S(=O)(=O)N(CCC(=O)OC)Cc1ccccc1 | inactive |
| CCOC(=O)c1ccc(N2C(=O)c3n[nH]c(C)c3C2c2ccc(O)c(OC)c2)cc1 (configuration not stated) | 11.2 µM (active) |
| CCCc1nn2c(=O)cc(COC(=O)c3ccc(NC(=O)C(C)Oc4ccccc4)cc3)nc2s1 (configuration not stated) | inactive |
| CN(c1ccccc1)S(=O)(=O)c1cc(C(=O)OCC(=O)N2CCN(C(=O)c3ccco3)CC2)ccc1Cl | 10 µM (active) |
| CCOc1ccc(NC(=S)N2CCCCCC2)cc1 | inactive |
| CN(NC(=O)c1ccccc1F)c1nc(C(F)(F)F)nc2ccccc12 | inactive |
| CCCn1ccc2c(OCC(=O)NCc3ccc(F)cc3)cccc2c1=O | inactive |
| C=CS(=O)c1sc(Cl)c(N2CCOCC2)c1[N+](=O)[O-] (configuration not stated) | 11.2 µM (active) |
| CCOC(=O)CNC(=O)c1cc2c(=O)n3cccc(C)c3nc2s1 | inactive |
| Cc1cc(Br)cn2c(Cc3ccccc3C(F)(F)F)c(C3CCCCC3)nc12 | inactive |
| CCOc1ccccc1NC(=O)Cn1c2ncccc2c(=O)n1-c1ccc(C)c(C)c1 | inactive |
| CC(C)c1ccc(NC(=O)CN(C)S(=O)(=O)c2ccc3c(c2)c(=O)n(C)c(=O)n3C)cc1 | inactive |

| Structure (SMILES) | Potency |
| --- | --- |
| COc1cccc(-c2cnc(C(O)c3ccccc3OC)[nH]2)c1 (configuration not stated) | inactive |
| CSc1ccc(NC(=O)Cn2nnnc2-c2ccccc2F)cc1 | inactive |
| CC(Nc1nc(C(F)(F)F)nc2ccccc12)c1cccs1 (configuration not stated) | 17.8 µM (active) |
| CCOC(=O)c1cccc(NS(=O)(=O)c2cn(C)c(C)n2)c1 | inactive |
| CC1(C(=O)Nc2cccc3c2CCCC3)CCN1C(=O)CCc1ccc(Cl)cc1Cl (configuration not stated) | 12.6 µM (active) |
| COc1cc(-c2c(-c3ccc4c(c3)OCO4)noc2C)ccc1F | inactive |
| Cc1cc(-c2n[nH]c(=S)n2/N=C/C(Br)=C/c2ccccc2)n[nH]1 | 7.08 µM (active) |
| CCC(=O)Nc1ccc(Nc2nc(Cl)nc(Nc3ccc(NC(=O)CC)cc3)n2)cc1 | inactive |
| COc1ccc(Cl)cc1S(=O)(=O)N1CCC(c2ccncc2)CC1 | inactive |
| COc1ccccc1CNc1nc(Nc2ccccc2Cl)c2sccc2n1 | inactive |
| CCC(=O)N1c2ccccc2CC1C(=O)N1CCN(c2ccccc2F)CC1 (configuration not stated) | inactive |
| Brc1cccc[n+]1Cc1cccc(C[n+]2ccccc2Br)c1 | inactive |
| Cc1cc(C)c(/C=C/c2onc(C)c2S(=O)(=O)N2CCC(C(=O)Nc3ccc(Cl)cc3C)CC2)c(C)c1 | inactive |
| O=C(NC1(C(F)(F)F)N=C(c2ccccc2)N(C2CCCCC2)C1=O)c1ccccc1F (configuration not stated) | inactive |
| CCN(CC)S(=O)(=O)c1ccc(N2CCOCC2)c(NC(=O)c2ccc(=O)n(C)n2)c1 | inactive |
| CN(C(=O)CCN1C(=O)/C(=C/c2ccccc2F)SC1=S)C1CCS(=O)(=O)C1 (configuration not stated) | inactive |
| O=C(NC1=CC(=O)c2ccccc2C1=O)c1ccccc1 | 10 µM (active) |
| COc1cc(C(=O)N2CCC(c3ccncc3)CC2)cc(OC)c1OC | inactive |
| O=C1CCCC2=C1C(c1cccs1)CC(=O)N2c1ccc(F)cc1 (configuration not stated) | inactive |
| CCOc1cc(C2c3c(-c4ccc(Br)cc4)n[nH]c3C(=O)N2c2ccc(Cl)cc2)ccc1O (configuration not stated) | 4.47 µM (active) |
| O=C(Nc1ccc2ccccc2c1[N+](=O)[O-])c1ccccc1 | inactive |
| CCn1c(CNC(=O)C23CC4CC(CC(C4)C2)C3)nnc1SCC(=O)Nc1ccc(OC)cc1 | inactive |
| Cc1ccc(C)c(N2CCN(S(=O)(=O)c3ccc4c(c3)C(C(C)C)C(=O)N4)CC2)c1 (configuration not stated) | 15.8 µM (active) |
| Cc1cccc(N(C)C(=O)CS(=O)(=O)c2cccc3nsnc23)c1 | inactive |
| O=C1/C(=C\c2ccc([N+](=O)[O-])cc2)CS(=O)(=O)C/C1=C/c1ccc([N+](=O)[O-])cc1 | 6.31 µM (active) |
| O=C(C1CCCN(S(=O)(=O)c2cccc3nonc23)C1)N1CCN(c2ccccc2F)CC1 (configuration not stated) | inactive |

| Structure (SMILES) | Potency |
| --- | --- |
| CCc1cc2c(cc(C(=O)OC)n2Cc2nc(-c3ccc(C)cc3)oc2C)s1 | inactive |
| CCN1CCN(c2ccc(/C=C/c3ccnc4ccccc34)cc2)CC1 | inactive |
| O=C(CCC(=O)c1ccccc1)NCc1cccc(C(F)(F)F)c1 | inactive |
| CN1C(=O)c2[nH]nc(-c3ccc(F)cc3)c2C1c1ccccn1 (configuration not stated) | inactive |
| Cc1ccc(NC(=O)CSc2nnc3[nH]c(=O)cc(C)n23)cc1Cl | inactive |
| CSc1ccc(C2c3c(oc4ccccc4c3=O)C(=O)N2CCCN2CCOCC2)cc1 (configuration not stated) | inactive |
| O=C(CSc1nc(Nc2ccc(F)c(F)c2)c2ccccc2n1)c1ccc(Cl)cc1 | inactive |
| Cc1ccc2oc3c(c(=O)c2c1)C(c1ccc([N+](=O)[O-])cc1)N(CCCN1CCOCC1)C3=O (configuration not stated) | inactive |
| Cc1cc(C)cc(NS(=O)(=O)c2ccc(Oc3ncc(C(F)(F)F)cc3Cl)cc2)c1 | 12.6 µM (active) |
| Cc1ccc(S(=O)(=O)N2CCN(c3nc(-n4cnc5ccccc54)nc4ccccc34)CC2)cc1 | inactive |
| CCOC(=O)CCC(NC(=O)c1ccc(CNc2nc3cc(C(F)(F)F)ccc3nc2C(=O)OCC)cc1)C(=O)OCC (configuration not stated) | inactive |
| FC(F)(F)c1cccc(N/N=C/c2ccccc2)c1 | 11.2 µM (active) |
| CCc1ccc(-n2nnc(-c3nc(-c4ccccc4)no3)c2C)cc1 | inactive |
| COc1ccc(-c2nc3sc(CCNC(=O)C(C)(C)C)c(C)n3n2)cc1 | inactive |
| CCC(=O)N1c2ccccc2CC1C(=O)N1CCN(c2ccccc2)CC1 (configuration not stated) | inactive |
| CCNS(=O)(=O)c1ccc(NC(=O)c2cncc(Br)c2)cc1 | inactive |
| COc1ccc(S(=O)(=O)NCCCCOc2ccc(Cl)cc2)cc1 | 12.6 µM (active) |
| CCCCc1nn2c(=O)cc(COC(=O)c3cccc(NC(=O)COc4ccccc4)c3)nc2s1 | inactive |
| CCc1ccc(OCCCn2c(CCCNC(=O)C3CCCCC3)nc3ccccc32)cc1 | inactive |
| CCCCN(C)S(=O)(=O)c1ccc(C(=O)Nc2sc3c(c2C(N)=O)CC(C)(C)NC3(C)C)cc1 | inactive |
| Cc1cccc(CS(=O)(=O)c2ncc(Cl)c(C(=O)Nc3ccc(F)cc3)n2)c1 | 6.31 µM (active) |
| COc1ccc(CCNC(=O)Cn2c(=O)n(-c3ccccc3)c(=O)c3c(C)c(C)sc32)cc1OC | inactive |
| O=C(NCCc1ccccc1)C(=O)NCC(c1ccco1)S(=O)(=O)c1ccccc1 (configuration not stated) | inactive |
| O=C(Cc1ccccc1)NNC(=O)C1CCN(c2ncccn2)CC1 | inactive |
| CCOC(=O)N1CCN(c2cc(C)c([N+](=O)[O-])cc2F)CC1 | inactive |
| COc1ccc(Cl)cc1NC(=O)C(C)Sc1nc2c(c(=O)[nH]1)CCCC2 (configuration not stated) | inactive |

| Structure (SMILES) | Potency |
| --- | --- |
| O=C(Cc1ccc(Cl)cc1)c1ccccc1 | inactive |
| CCCCC(CCCC)c1ccc(C=Nc2ccc(/C=C/c3ccnc4ccccc34)cc2)cc1 | inactive |
| O=C(CCl)N(Cc1cccc([N+](=O)[O-])c1)c1cccc(Cl)c1 | 11.2 µM (active) |
| CC(C)CCNC(=O)CSc1nc2ccccc2nc1Cc1ccc(Cl)cc1 | inactive |
| CCOC(=O)c1c(C)oc2ccc(N(C(=O)c3ccncc3)S(=O)(=O)c3ccc(CC)cc3)cc12 | 12.6 µM (active) |
| CCn1cc2nc(SCc3ccccc3Cl)n(CCc3ccccc3)c(=O)c2n1 | inactive |
| Nc1nc(N)c(N=O)c(N)n1 | inactive |
| Fc1ccc(Nc2nc(SCc3ccccc3Cl)nc3ccccc23)cc1 | 17.8 µM (active) |
| COc1cc2[nH]c(C)c(CCN3CCN(c4ccccc4)CC3)c2cc1OC | inactive |
| CC(C)c1ccc2c(c1)c(SC(C)(C)C)c(CC(C)(C)C(=O)O)n2Cc1ccc(Cl)cc1 | 10 µM (active) |
| Brc1ccc2nc(-c3ccccc3)c(Cc3ccccc3)n2c1 | 12.6 µM (active) |
| CN(C)C1=C2C=CC=CC2/C(=C2/C=Cc3ccccc32)C=C1 (configuration not stated) | inactive |
| CCNC(=O)c1cc2n(n1)CCCN(Cc1ccc(C)cc1)C2=O | inactive |
| CCOC(=O)c1c(NC(=O)c2ccc(S(=O)(=O)N(CC)CC)cc2)sc2c1CCCCC2 | inactive |
| Cc1nc(N2CCOCC2)c2c(C(=O)NCc3cccc(Cl)c3)c(C)oc2n1 | inactive |
| COCCNC(=O)CSc1c(C)cnc2c1c(=O)n(C)c(=O)n2C | inactive |
| O=C1NC[C@@H](Cc2ccc(O)cc2)N(CCc2cccc(F)c2)C1=O | inactive |
| ClC/C=C/C[n+]1ccccc1Cl | inactive |
| Cc1ccc(N2CC(NC(=O)Cc3cccs3)CC2=O)cc1 (configuration not stated) | inactive |
| O=C(Cn1nc(Cc2cccnc2)c2ccccc2c1=O)NCC1COc2ccccc2O1 (configuration not stated) | inactive |
| Cc1ccc(C)c(NC(CC(=O)c2ccccc2)C(=O)OCC(=O)c2cccs2)c1 (configuration not stated) | inactive |
| CCOC(=O)c1cnc2c(C)cc(Cl)cc2c1NCCc1ccc(OC)c(OC)c1 | inactive |
| Cc1ccc(C=O)cc1Cl | inactive |
| CCC(C)N1C(=O)S/C(=C/c2ccc(Sc3nc4ccccc4[nH]3)o2)C1=O (configuration not stated) | 11.2 µM (active) |
